JMJD2A Tudor: blocks the human JMJD2A Tudor domain; hit rate 4.4% among 390,000; AID 504339; AlphaScreen JMJD2A-Tudor / H3K4me3 peptide binding; O75164; Potency, µM (series often up to 114 µM), for the others: at the highest dose activity change, negative = inhibition, usual class: inhibitors; also: % is scaled to controls: 0 for no effect and ±100 for the full control effect; nearly all actives have a fitted effect of over 50% in size
Target sequence (O75164 whole entry, looked up, the tested form may be a part): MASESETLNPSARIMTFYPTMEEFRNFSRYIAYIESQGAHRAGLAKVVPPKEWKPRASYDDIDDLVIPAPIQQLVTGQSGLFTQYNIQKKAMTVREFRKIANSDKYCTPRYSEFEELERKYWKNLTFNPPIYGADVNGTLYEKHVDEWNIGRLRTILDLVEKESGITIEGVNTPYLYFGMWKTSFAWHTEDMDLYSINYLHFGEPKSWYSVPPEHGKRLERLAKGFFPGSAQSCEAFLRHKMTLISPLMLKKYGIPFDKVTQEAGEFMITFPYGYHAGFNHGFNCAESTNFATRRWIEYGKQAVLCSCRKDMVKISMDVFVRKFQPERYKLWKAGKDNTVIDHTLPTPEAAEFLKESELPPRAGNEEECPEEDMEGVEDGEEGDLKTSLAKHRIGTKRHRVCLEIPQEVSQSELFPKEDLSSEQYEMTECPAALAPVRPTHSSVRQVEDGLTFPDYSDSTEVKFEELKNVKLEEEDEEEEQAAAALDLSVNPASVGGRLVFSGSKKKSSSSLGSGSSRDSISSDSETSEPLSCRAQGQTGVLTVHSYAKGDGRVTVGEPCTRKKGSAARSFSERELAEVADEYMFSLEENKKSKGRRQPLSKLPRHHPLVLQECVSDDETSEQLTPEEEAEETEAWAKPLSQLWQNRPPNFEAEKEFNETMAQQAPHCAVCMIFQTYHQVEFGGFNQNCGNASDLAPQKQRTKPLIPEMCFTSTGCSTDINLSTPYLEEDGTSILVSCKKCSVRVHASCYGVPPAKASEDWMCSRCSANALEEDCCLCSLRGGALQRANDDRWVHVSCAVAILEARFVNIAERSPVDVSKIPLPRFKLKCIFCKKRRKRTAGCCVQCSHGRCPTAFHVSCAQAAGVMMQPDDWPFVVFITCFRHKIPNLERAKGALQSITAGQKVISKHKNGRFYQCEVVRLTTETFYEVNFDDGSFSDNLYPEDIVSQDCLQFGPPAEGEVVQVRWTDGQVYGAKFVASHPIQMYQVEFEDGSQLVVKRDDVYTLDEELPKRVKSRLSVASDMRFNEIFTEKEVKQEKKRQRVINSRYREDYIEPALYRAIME
L3MBTL1 block: L3MBTL1 (human) inhibition | Q9Y468 | AlphaScreen L3MBTL1–H3K9me1 peptide binding | AID 485360 | Potency, µM (top dose mostly 57.1 µM), inactives show at the highest dose activity, negative = inhibition, actives largely listed as inhibitors | hit rate 0.66% among 230,000; also: % is scaled to controls: 0 for no effect and ±100 for the full control effect; nearly all actives have a fitted effect of over 60% in size
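First, the protein-peptide complex forms for 30 min at room temperature (L3MBTL1 50 nM, biotinylated H3K9me1 peptide 75 nM). Next, compounds are pin-transferred and incubated 30 min. Finally, AlphaScreen beads are added and read after 30 min.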
BAZ2B inh: BAZ2B (human) inhibition; hit rate 4.4% among 360,000; AlphaScreen BAZ2B-H3K14Ac peptide displacement; Q9UIF8; Potency, µM (doses to about 114 µM), without a hit: top-dose activity change, negative = inhibition, actives largely listed as inhibitors; also: % is scaled to controls: 0 for no effect and ±100 for the full control effect; nearly all actives have a fitted effect of over 60% in size
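Compounds, titrated to a top concentration of 110 uM, were incubated 30 min at room temperature with preformed BAZ2B/acetyl-K14 H3 peptide complex (50 nM each). Proximity signal was measured by AlphaScreen after 20 min with beads.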
G9a inh: blocks human histone lysine methyltransferase G9a; AID 504332; hit rate 8.8% among 350,000; Q96KQ7; G9a H3K9 monomethylation, AlphaScreen, 2 h; Potency, µM (series often up to 102 µM), for inactives: top-dose activity, negative = inhibition, hits mostly inhibitors; also: % is scaled to controls: 0 for no effect and ±100 for the full control effect; nearly all actives have a fitted effect of over 75% in size
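AlphaScreen read-out: biotin-H3K9 peptide (500 nM) methylation by 20 nM enzyme with 20 uM SAM, 2 h at room temperature after 15 min compound preincubation; anti-monomethyl H3K9 antibody plus donor/acceptor beads, 10 min dark.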
Sfp inh: blocks B. subtilis Sfp PPTase activity; Q9F4F7; Biochemical Sfp PPTase activity, qHTS; Potency, µM, for the others: largest response in the series, negative = inhibition, hits mostly inhibitors; hit rate 3.5% among 310,000; AID 1490;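 also: the enzyme is Sfp with the accession as filed and its product quenches rhodamine fluorescence; 0% = enzyme reaction without inhibitor and -100% = no enzyme wells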
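With Hepes-Na pH 7.6 buffer containing 10 mM MgCl2, Sfp (15 nM) modified BHQ-2-YbbR (12.5 uM) using rhodamine-CoA (5 uM). Two reads 30 minutes apart at 525/598 nm yielded each well's rate.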
HP1b chromo inh: inhibitors of HP1-beta chromodomain binding to methylated histone tails. Potency, µM (doses to about 114 µM), for inactives: at the highest dose activity change, negative = inhibition, most hits filed as inhibitors. AID 540317. P83916. hit rate 0.56% among 390,000. AlphaScreen HP1-beta / biotin-H3K9me3 peptide binding; also: nearly all actives have a fitted effect of over 70% in size
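AlphaScreen: HP1-beta (50 nM) preformed 30 min with biotin-H3(1-18)K9me3 peptide (50 nM) in PBS pH 7.4, 0.01% Tween-20. Compound added for 30 min at RT, then streptavidin donor/nickel chelate acceptor beads (10 ug/mL) for 30 min.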
* hit, by the source's call; ? = inconclusive; . = no result given; ! = not active in a repeat; [ ] = another dose, or the depositor's remark. The list is not random: actives were taken first. Their share in the collection is about 12%. Calls follow the shape of the dose curve; as a rule, active = well fitted curve in the direction sought with a large enough effect; inconclusive = small, poorly fitted or top-dose-only effect, or another doubt; inactive = no such curve, though single readings can be large; an effect the other way counts as inactive or inconclusive. Potency is read from the fitted curve at half-maximal effect.

SMILES	JMJD2A Tudor	L3MBTL1 block	BAZ2B inh	G9a inh	Sfp inh	HP1b chromo inh
C[C@@H](Cc1cccc(C(F)(F)F)c1)NCCCc1ccccc1	.	.	.	.	-21.1%	.
O=C(c1ccc2c(c1)N(Cc1ccc(F)cc1)C(=O)c1ccccc1S2)N1CCC2(CC1)OCCO2	?	.	-18.9%	2.6%[59 µM]	.	-7.5%
Cc1ccc(N2C(=O)NC(=O)/C(=C\c3cn(CC(=O)O)c4ccccc34)C2=O)cc1	-9.2%	-2.3%	?	25.1µM*	-24.8%	27.9%
COc1ccc(C(C)=O)cc1Cc1c(O)[nH]c(=S)[nH]c1=O	?	.	-17.9%	8.91µM*	50.1µM*	-7.3%
COc1ccc(OC)c(N2C(=O)/C(=C/c3ccco3)C(=O)NC2=S)c1	1.58µM*	.	1.41µM*	1.78µM*	17.8µM*	3.16µM*
Cc1cc(/C=C2\C(=O)NC(=O)N(c3ccccc3)C2=O)c(C)n1-c1ccc(C(=O)O)c(Cl)c1	-25.9%	?	?	44.7µM*	-20.7%	5.3%
CC(C)CCNC(=O)CNC(=O)[C@@H](C)NC(=O)[C@@H](N)Cc1ccc(O)cc1	.	.	.	.	2.1%	.
CCCC(C)C1(CC)C(=O)NC(=O)NC1=O (stereo unspecified)	.	.	.	-43.4%[2.33 µM]	10.9%	.
Cc1ccc2c(c1)CC1(CN2C)C(=O)NC(=O)N(c2cccc(C)c2C)C1=O (stereo unspecified)	-15.2%	5.2%	-2.3%	7.94µM*	-8.4%	49.1%
O=C(COc1ccc2ccccc2c1)N1CCN(C2CCN(Cc3ccccc3)CC2)CC1	-24.3%	-7.4%	-4.3%	-48.4%	-0.1%	-2.6%
Cn1c(O)c(C(=O)c2ccccc2F)c(=O)n(C)c1=O	-17.2%	.	-29.5%	11.2µM*	?	27.9%
COc1ccccc1OCC#CCN1CCOCC1	?	-12.4%[2.29 µM]	28.2µM*	3.98µM*	?	70.8µM*
CCOC(=O)C1(CCc2ccccc2)CCN(Cc2ccc3c(c2)OCCO3)CC1	-30.1%	-2.6%	-17.5%	4.3%	9.5%	7.9%
CCc1ccc(CNCCc2ccc(F)cc2)cc1	2.0%	34.2%	26.5%	-2.3%[59 µM]	?	27.2%
CC(=O)OC1C(=O)[C@]2(C)C(O)CC3OC[C@]3(OC(C)=O)C2[C@@H](OC(=O)c2ccccc2)[C@]2(O)CC(O)C(C)=C1C2(C)C (stereo partly specified)	.	.	.	.	-3.9%	.
C[C@@H](C1CC[C@@]2(O)C3=CC(=O)[C@@H]4C[C@@H](O)[C@@H](O)C[C@]4(C)[C@H]3CC[C@]12C)[C@H](O)CCC(C)(C)O (stereo partly specified)	-5.5%	.	.	.	1.9%	63.8%
COc1ccccc1N1C(=O)NC(=O)C2(Cc3cc(C)ccc3N(C)C2)C1=O (stereo unspecified)	-30.1%	-0.4%	-4.6%	8.91µM*	-17.3%	29.9%
CN(C)c1ccc(/C=C2\CCCN=C2c2cccnc2)cc1	.	.	.	.	-14.4%	.
C[C@@H]1Cc2c(Cl)cc(C(=O)N[C@H](Cc3ccccc3)C(=O)O)c(O)c2C(=O)O1	.	.	.	.	6.3%	.
CN1CCC2(CC1)CCN(C(=O)Oc1ccccc1)CC2	.	.	.	4.3%[12.7 µM]	15.2%	.
COCCNC(=O)c1c(N)n(Cc2ccco2)c2nc3ccccc3nc12	25.2%	19.0%	-2.4%	3.3%	-25.7%	70.8%
COc1cc2c(cc1OC)-c1c(OC)c(OC)c(CO)c3c1C(C2)N(C)CC3 (stereo unspecified)	.	.	.	.	-0.5%	.
CC(C)(C)NCc1cccn1-c1sc2c(c1C#N)CCCC2	28.2µM*	-3.0%	56.2µM*	?	15.7%	?
CON(C)C(=O)Nc1ccc(Br)c(Cl)c1	.	.	.	.	-8.4%	.
COc1ccccc1-c1n[nH]c(=S)n1Cc1ccco1	.	-2.7%	?	3.55µM*	20µM*	.
SMILES	JMJD2A Tudor	L3MBTL1 block	BAZ2B inh	G9a inh	Sfp inh	HP1b chromo inh
Cc1cc(/C=C2/C(=O)NC(=O)N(Cc3ccco3)C2=O)c(C)n1-c1ccccc1O	?	-14.8%	35.5µM*	.	6.0%	-8.2%
O=C(O)CCn1cc(C=C2C(=O)NC(=O)NC2=O)c(-c2ccc(Br)cc2)n1	0.0%	10.3%	-30.2%	10µM*	?	57.5%
CN1CCC(O)(c2cccs2)C(C(=O)c2cccs2)C1 (stereo unspecified)	-17.6%	1.5%	-17.8%	25.1µM*	-21.3%	6.2%
Cc1ccccc1N	-2.8%	5.3%	-2.3%	-5.3%[0.501 µM]	.	27.1%
Oc1cccc2cccnc12	?	.	10µM*	16.9%[59 µM]	?	-1.5%
C[C@@]12CCC(OS(=O)(=O)O)C[C@@H]1CCC1C2CC[C@]2(C)C(=O)CCC12 (stereo partly specified)	.	.	.	.	30.1%	.
CC(C)(O)[C@H]1O[C@@H]2CC[C@]3(C)[C@@]4(C)c5[nH]c6ccccc6c5C[C@@H]4CC[C@]3(O)C2=CC1=O	.	.	.	.	-19.8%	.
CCOc1ccc(Nc2c(S(=O)(=O)c3ccc(C)cc3)cnc3ccccc23)cc1	?	.	?	-34.0%[59 µM]	.	9.0%
O=C1OC(c2cc(I)c(O)c(I)c2)(c2cc(I)c(O)c(I)c2)c2ccccc21	.	.	.	7.08µM*	39.8µM*	.
COc1ccc(C=O)cc1	3.4%	-5.2%	1.5%	-3.9%[0.501 µM]	.	49.3%
CC1CC(O)[C@]2(O)[C@]13CC(=O)OC[C@@]2(C)[C@@](C)(O)C(=O)C3 (stereo partly specified)	.	.	.	.	4.4%	.
NNC(=O)c1ccc(Cl)cc1	-2.1%	?	-26.3%	-14.9%[59 µM]	-18.4%	40.5%
COc1cc2c3cc1Oc1cc(ccc1O)C[C@@H]1c4c(cc(OC)c(O)c4Oc4ccc(cc4)C[C@H]3N(C)CC2)CCN1C	?	-0.8%	44.7µM*	?	-4.6%	-6.2%
COc1ccc2c(c1)NP(=S)(Oc1ccccc1)N2 (stereo unspecified)	?	?	?	7.08µM*	31.6µM*	?
C[C@H]1[C@@H](O)[C@@H](C)/C=C\C=CCC\C=C/C=C\C=C/C=C[C@@H](O[C@H]2O[C@@H](C)[C@@H](O)[C@@H](N)[C@@H]2O)C[C@@H]2O[C@@](O)(C[C@@H](O)[C@H]2C(=O)O)C[C@@H](O)[C@@H](O)CC[C@@H](O)C[C@@H](O)C[C@@H](O)CC(=O)O[C@H]1C	.	.	.	23.7%[21.5 µM]	18.2%	.
Cc1c(O)c(=O)ccn1C	15.8µM*	4.3%	44.7µM*	1.58µM*!	56.2µM*	45.8%
COC(=O)[C@H]1C(=O)c2ccccc2O[C@@](C(=O)OC)(c2ccccc2)[C@@H]1c1ccccc1	.	.	.	.	9.6%	.
NS(=O)(=O)c1ccc(-c2ccc(C=C3C(=O)NC(=S)NC3=O)o2)cc1	.	?	50.1µM*	2.51µM*	12.6µM*	.
CCOc1ccc(N2C(=O)/C(=C\c3cccs3)C(=O)NC2=S)cc1	35.5µM*	25.1µM*	-33.4%	7.08µM*	12.6µM*	22.8%
Oc1ccccc1/C=N/[n+]1ccccc1	-3.0%	6.2%	-6.8%	56.2µM*	-5.9%	-11.9%

Bioassay records as filed in PubChem.
